Test [1] in a line: ATG_E_Box_CIS: Attagene CIS-FACTORIAL HepG2 Assay for human Enhancer Box (E-box) (AID 2282936). To be noted: HepG2 E-box cis-reporter transcription, actives raise or lower the signal. Put shortly:
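DMSO served as negative control and baseline for bidirectional fitting. Human hepatoma HepG2 cells, transiently transfected with cis-reporter constructs, were dosed 24 h; reporter mRNA read by RT-PCR and capillary electrophoresis.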

Test [2] can be described thus: ATG_M_61_CIS: Attagene CIS-FACTORIAL HepG2 Assay for M61 Transcription Factor (Internal Marker) (AID 2282937). As to conditions: HepG2 Attagene CIS-FACTORIAL M61 internal marker reporter; actives raise or lower the signal. Put shortly: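 HepG2 cells transiently transfected with cis-element-driven multiple reporter transcription units, dosed for 24 h. Reporter mRNA measured by RT-PCR, 6-FAM primer-extension labelling, HpaI digestion and capillary electrophoresis; bidirectional fit versus DMSO baseline.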

Test [3] can be described thus: ATG_EGR_CIS: Attagene CIS-FACTORIAL HepG2 Assay for human Early Growth Response 1 (EGR1) (AID 2282938). To be noted: HepG2 Attagene CIS-FACTORIAL EGR reporter mRNA; actives raise or lower the signal. The method, boiled down: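 HepG2 cells transiently transfected with cis-promoter-driven multiplexed reporter transcription units; reporter mRNA measured 24 h after compound dosing by RT-PCR, 6-FAM primer extension, HpaI digestion and capillary electrophoresis. Bidirectional fit versus DMSO baseline.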

Test [4] in a line: ATG_M_19_CIS: Attagene CIS-FACTORIAL HepG2 Assay for M19 Transcription Factor (Internal Marker) (AID 2282939). To be noted: HepG2 Attagene CIS-FACTORIAL M19 internal marker reporter; actives raise or lower the signal. Put shortly:
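Chemical-treated HepG2 (24 h) with MRTU constructs; reporter transcripts detected by fluorescent RT-PCR fragment analysis on capillary electrophoresis. Internal background marker, DMSO as baseline.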

A short description of test [5]: ATG_ERE_CIS: Attagene CIS-FACTORIAL HepG2 Assay for Estrogen Response Element (ERE) (AID 2282940). To be noted: HepG2 ERE cis-reporter, Attagene RNA transcript; actives raise or lower the signal. The method, boiled down:
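Human liver cells (HepG2) bearing transiently transfected, promoter-regulated reporter units were exposed 24 h. Reporter mRNA induction was detected by capillary electrophoresis of labelled RT-PCR products and fitted bidirectionally to DMSO.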

A short description of test [6]: ATG_Ets_CIS: Attagene CIS-FACTORIAL HepG2 Assay for human Erythroblast Transformation Specific (ETS) (AID 2282941). To be noted: HepG2 ETS cis-reporter transcription, actives raise or lower the signal. Put shortly:
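Steps: transfect HepG2 with multiple reporter units; treat compound 24 h; isolate RNA, DNase-treat, reverse-transcribe; PCR-amplify, label with 6-FAM, digest with HpaI; separate by capillary electrophoresis. Activity fitted both directions versus DMSO.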

Test [7] addresses Hepatocyte nuclear factor 3-beta (Homo sapiens) (UniProt Q9Y261). In words: ATG_FoxA2_CIS: Attagene CIS-FACTORIAL HepG2 Assay for human Forkhead box A2 (FOXA2) (AID 2282942). To be noted: HepG2 cis-reporter transcription factor activity, 24 h; actives raise or lower the signal. The method, boiled down:
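HepG2 cells transiently transfected with multiple cis-regulated reporter transcription units, dosed for 24 h. Reporter mRNA measured by RT-PCR, 6-FAM labelling, HpaI digestion and capillary electrophoresis; bidirectional fitting against DMSO baseline.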

Test [8] in a line: ATG_FoxO_CIS: Attagene CIS-FACTORIAL HepG2 Assay for human Forkhead box O (FoxO) (AID 2282943). As to conditions: HepG2 Attagene cis-reporter, FoxO element, mRNA; actives raise or lower the signal. Put shortly:
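HepG2, transient MRTU transfection (cis element, endogenous TFs). Dose 24 h. TriZol RNA → oligo(dT) RT → PCR → 6-FAM primer extension → HpaI cut → CE. Gain/loss vs DMSO.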

A short description of test [9]: ATG_GATA_CIS: Attagene CIS-FACTORIAL HepG2 Assay for human GATA Binding Protein (AID 2282944). As to conditions: HepG2 GATA cis-element reporter, Attagene multiplex mRNA; actives raise or lower the signal. Put shortly: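 Transfected cis-reporter HepG2 cells were treated with chemicals for 24 hours. Total RNA was then converted to cDNA, amplified with reporter-specific primers and analysed by fluorescent capillary electrophoresis, using DMSO-treated wells as baseline.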

The nature of test [10]: ATG_GLI_CIS: Attagene CIS-FACTORIAL HepG2 Assay for human Zinc Finger Protein GLI1 (AID 2282945). As to conditions: HepG2, Attagene cis-factorial reporter mRNA, GLI element; actives raise or lower the signal. The method, boiled down: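 Bidirectional curve fits relative to DMSO, using reporter mRNA levels from RT-PCR plus capillary electrophoresis. Cells were HepG2 transiently carrying cis-regulated reporter constructs, harvested 24 h after dosing.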

Test [11] has as its target Bile acid receptor (Homo sapiens) (UniProt Q96RI1). In words: ATG_IR1_CIS: Attagene CIS-FACTORIAL HepG2 Assay for human Nuclear Receptor Subfamily 1 Group H Member 4 (NR1H4), IR1 submotif (AID 2282946). To be noted: IR1 reporter transcription, actives raise or lower the signal. Put shortly: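 Cells (human HepG2) carry transiently transfected cis-promoter reporter transcription units. Compounds are incubated 24 h, total RNA is reverse-transcribed and amplified, and labelled fragments are resolved by capillary electrophoresis. Curves use DMSO as baseline.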

The nature of test [12]: ATG_GRE_CIS: Attagene CIS-FACTORIAL HepG2 Assay for human Glucocorticoid Response Elements (GRE) (AID 2282947). To be noted: HepG2 GRE cis-reporter, Attagene multiplex mRNA; actives raise or lower the signal. The method, boiled down: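 Assay uses human hepatoma HepG2 cells transfected with cis-promoter reporter units, exposed 24 h. mRNA from reporters detected by RT-PCR plus capillary electrophoresis; DMSO serves as negative control and baseline.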

Test [13] is described as follows: ATG_ISRE_CIS: Attagene CIS-FACTORIAL HepG2 Assay for human Interferon Regulatory Factor 1 (IRF1) binding to an Interferon-Stimulated Response Element (ISRE) (AID 2282948). To be noted: HepG2 ISRE cis-reporter (Attagene), mRNA transcription readout; actives raise or lower the signal. Put shortly:
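Transfected HepG2 (multiple reporter transcription units, cis elements) dosed 24 h. RNA → oligo(dT) RT → PCR → 6-FAM primer extension → HpaI → CE. DMSO = negative control/baseline.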

Test [14] can be described thus: ATG_M_32_CIS: Attagene CIS-FACTORIAL HepG2 Assay for M32 Transcription Factor (Internal Marker) (AID 2282949).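 Also: background control marker of the multiplexed CIS panel rather than a real target.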 To be noted: HepG2 Attagene cis-factorial M32 reporter, mRNA; actives raise or lower the signal. The method, boiled down: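 Internal background marker read-out: RT-PCR/capillary electrophoresis fluorescence of reporter transcripts from transiently transfected HepG2 cells after 24 h chemical exposure. Activity fitted bidirectionally relative to DMSO negative control.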

The nature of test [15]: ATG_M_06_CIS: Attagene CIS-FACTORIAL HepG2 Assay for M06 Transcription Factor (Internal Marker) (AID 2282950). To be noted: HepG2 Attagene CIS-FACTORIAL M06 internal marker reporter; actives raise or lower the signal. The method, boiled down:
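Cells (HepG2, transiently carrying cis-driven reporter units) receive chemical for 24 h before RNA isolation. Reporter cDNA is PCR-amplified, FAM-labelled by primer extension, HpaI-digested and sized on a capillary analyser.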

Test [16] concerns the target Hypoxia-inducible factor 1-alpha (Homo sapiens) (UniProt Q16665). In words: ATG_HIF1a_CIS: Attagene CIS-FACTORIAL HepG2 Assay for human Hypoxia Inducible Factor 1 (HIF1A) (AID 2282951). To be noted: HepG2 Attagene cis-factorial HIF1a reporter transcription; actives raise or lower the signal. Put shortly: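 HepG2 cells transiently transfected with multiplexed cis-promoter reporter units; reporter mRNA read 24 h after dosing by RT-PCR, 6-FAM primer-extension labelling, HpaI digestion and capillary electrophoresis. Bidirectional fit versus DMSO baseline.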

For test [17], the target named is Hepatocyte nuclear factor 6 (Homo sapiens) (UniProt Q9UBC0). In words: ATG_HNF6_CIS: Attagene CIS-FACTORIAL HepG2 Assay for human Hepatocyte Nuclear Factor 6 (HNF6) (AID 2282952). To be noted: HepG2 Attagene cis-factorial HNF6 reporter transcription; actives raise or lower the signal. Put shortly: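 Cells are HepG2 carrying transiently transfected cis-promoter reporter units. Treatment lasts 24 h, after which reporter transcripts are reverse-transcribed, amplified, FAM-labelled and sized by capillary electrophoresis. DMSO serves as baseline.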
Sequence of Hepatocyte nuclear factor 6 (Homo sapiens) (Q9UBC0 whole entry, looked up): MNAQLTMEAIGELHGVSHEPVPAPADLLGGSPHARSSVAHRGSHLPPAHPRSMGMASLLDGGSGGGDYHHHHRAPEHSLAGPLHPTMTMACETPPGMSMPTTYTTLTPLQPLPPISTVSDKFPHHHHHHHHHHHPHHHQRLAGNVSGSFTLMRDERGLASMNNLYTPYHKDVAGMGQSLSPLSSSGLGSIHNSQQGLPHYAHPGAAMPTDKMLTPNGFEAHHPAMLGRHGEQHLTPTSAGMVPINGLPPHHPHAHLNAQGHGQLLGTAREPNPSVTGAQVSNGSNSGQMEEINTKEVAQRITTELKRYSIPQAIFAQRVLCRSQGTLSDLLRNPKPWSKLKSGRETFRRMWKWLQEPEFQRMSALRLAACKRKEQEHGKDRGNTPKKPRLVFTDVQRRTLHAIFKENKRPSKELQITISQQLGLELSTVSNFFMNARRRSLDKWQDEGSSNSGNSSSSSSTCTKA

Test [18] concerns the target Heat shock factor protein 1 (Homo sapiens) (UniProt Q00613). Description: ATG_HSE_CIS: Attagene CIS-FACTORIAL HepG2 Assay for human Heat Shock Transcription Factor 1 (HSE) (AID 2282953). As to conditions: HepG2 HSE cis-reporter, Attagene RNA transcription; actives raise or lower the signal. Put shortly:
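Liver-derived HepG2 cells carry transiently introduced multiple reporter units governed by cis promoters. Reporter RNA measured 24 h post-dose through reverse transcription, PCR amplification, fluorescent labelling and capillary electrophoresis, normalised to DMSO.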

A short description of test [19]: ATG_MRE_CIS: Attagene CIS-FACTORIAL HepG2 Assay for human Metal Responsive Element (MRE) (AID 2282954). To be noted: HepG2 MRE cis-reporter transcription, Attagene multiplex; actives raise or lower the signal. Put shortly:
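After a 24 h chemical exposure, transiently transfected HepG2 cells yield RNA whose reporter sequences are amplified, FAM-labelled and sized by capillary electrophoresis. Curves are fitted bidirectionally relative to DMSO.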

Test [20] in a line: ATG_PBREM_CIS: Attagene CIS-FACTORIAL HepG2 Assay for human Phenobarbital-responsive Enhancer Module (PBREM) (AID 2282955). To be noted: HepG2 PBREM cis-reporter, Attagene multiplexed transcription; actives raise or lower the signal. The method, boiled down: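 HepG2 cells transiently transfected with multiple cis-regulated reporter transcription units; endogenous factor activity at the PBREM element measured as reporter mRNA 24 h after dosing, via RT-PCR and capillary electrophoresis of fluorescent fragments; bidirectional fitting versus DMSO.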

Activity calls are given as the source filed them. The calls were made as follows: active = hit-call score of the fitted dose curve at least 0.9, where 1 is the maximum; inactive = score below 0.9.

Sequence of Hypoxia-inducible factor 1-alpha (Homo sapiens) (Q16665 whole entry, looked up): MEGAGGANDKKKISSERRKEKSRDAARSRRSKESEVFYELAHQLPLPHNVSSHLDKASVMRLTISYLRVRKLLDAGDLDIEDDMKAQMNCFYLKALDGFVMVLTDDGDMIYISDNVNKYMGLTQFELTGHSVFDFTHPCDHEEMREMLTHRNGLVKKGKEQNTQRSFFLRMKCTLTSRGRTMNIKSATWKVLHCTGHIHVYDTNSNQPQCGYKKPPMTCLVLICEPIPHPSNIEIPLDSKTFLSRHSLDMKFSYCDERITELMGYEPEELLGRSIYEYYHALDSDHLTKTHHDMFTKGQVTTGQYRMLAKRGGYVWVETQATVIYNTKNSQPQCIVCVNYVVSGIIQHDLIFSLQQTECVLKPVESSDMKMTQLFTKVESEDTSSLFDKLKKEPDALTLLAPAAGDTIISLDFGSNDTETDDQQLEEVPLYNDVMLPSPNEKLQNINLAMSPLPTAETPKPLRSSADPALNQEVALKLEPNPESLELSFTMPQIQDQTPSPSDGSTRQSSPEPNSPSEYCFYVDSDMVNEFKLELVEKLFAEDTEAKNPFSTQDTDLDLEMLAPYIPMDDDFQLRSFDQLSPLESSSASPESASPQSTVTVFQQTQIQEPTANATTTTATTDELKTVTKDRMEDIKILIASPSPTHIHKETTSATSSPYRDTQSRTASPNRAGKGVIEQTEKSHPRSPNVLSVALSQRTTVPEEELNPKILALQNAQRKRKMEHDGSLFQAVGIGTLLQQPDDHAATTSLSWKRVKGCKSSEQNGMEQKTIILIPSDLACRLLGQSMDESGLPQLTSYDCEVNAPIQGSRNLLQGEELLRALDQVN
Sequence of Hepatocyte nuclear factor 3-beta (Homo sapiens) (Q9Y261 whole entry, looked up): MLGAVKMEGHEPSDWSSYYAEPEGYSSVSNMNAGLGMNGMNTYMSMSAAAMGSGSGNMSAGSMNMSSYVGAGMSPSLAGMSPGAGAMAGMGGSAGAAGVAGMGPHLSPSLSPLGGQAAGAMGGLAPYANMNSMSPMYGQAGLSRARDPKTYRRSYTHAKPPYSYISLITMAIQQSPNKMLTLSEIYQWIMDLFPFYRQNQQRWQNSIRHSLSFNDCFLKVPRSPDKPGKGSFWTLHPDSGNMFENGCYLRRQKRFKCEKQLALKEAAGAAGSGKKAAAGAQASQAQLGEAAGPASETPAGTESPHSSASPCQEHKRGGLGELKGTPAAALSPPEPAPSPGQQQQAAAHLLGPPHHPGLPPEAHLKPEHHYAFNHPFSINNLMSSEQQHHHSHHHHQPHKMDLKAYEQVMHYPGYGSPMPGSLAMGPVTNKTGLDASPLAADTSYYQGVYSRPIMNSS
Sequence of Bile acid receptor (Homo sapiens) (Q96RI1 whole entry, looked up, the tested form may be a part): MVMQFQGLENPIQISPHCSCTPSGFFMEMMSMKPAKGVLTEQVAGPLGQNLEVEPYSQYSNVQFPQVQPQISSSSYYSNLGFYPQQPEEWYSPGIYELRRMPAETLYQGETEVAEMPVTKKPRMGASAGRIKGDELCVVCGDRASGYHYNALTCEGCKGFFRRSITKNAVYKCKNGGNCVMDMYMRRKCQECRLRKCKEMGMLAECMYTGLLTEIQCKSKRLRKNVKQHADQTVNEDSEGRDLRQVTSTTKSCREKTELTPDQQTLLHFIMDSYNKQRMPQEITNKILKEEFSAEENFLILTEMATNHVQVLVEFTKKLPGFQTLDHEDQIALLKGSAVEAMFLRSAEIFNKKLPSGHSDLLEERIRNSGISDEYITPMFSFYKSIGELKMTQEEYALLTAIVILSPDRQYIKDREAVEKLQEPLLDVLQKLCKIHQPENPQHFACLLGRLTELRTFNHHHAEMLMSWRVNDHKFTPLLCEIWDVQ
Sequence of Heat shock factor protein 1 (Homo sapiens) (Q00613 whole entry, looked up): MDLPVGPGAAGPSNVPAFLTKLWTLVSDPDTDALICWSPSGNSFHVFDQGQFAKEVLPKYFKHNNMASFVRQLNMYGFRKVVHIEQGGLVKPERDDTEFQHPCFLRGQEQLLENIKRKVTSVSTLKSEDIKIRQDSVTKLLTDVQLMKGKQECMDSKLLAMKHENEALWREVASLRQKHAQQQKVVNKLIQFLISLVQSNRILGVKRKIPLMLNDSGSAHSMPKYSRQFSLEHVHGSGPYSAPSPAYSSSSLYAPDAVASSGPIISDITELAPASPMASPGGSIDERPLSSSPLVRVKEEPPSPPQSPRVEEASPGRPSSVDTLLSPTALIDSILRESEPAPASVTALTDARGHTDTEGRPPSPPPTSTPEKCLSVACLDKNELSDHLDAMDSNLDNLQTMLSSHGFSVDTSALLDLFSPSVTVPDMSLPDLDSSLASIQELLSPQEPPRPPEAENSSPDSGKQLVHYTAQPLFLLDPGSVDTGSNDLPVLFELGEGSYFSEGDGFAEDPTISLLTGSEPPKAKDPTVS

As to `CCCCCCOC(=O)C(C)CC` (centres undefined), the result in [1], in test [2], in [3], in [4], in test [5] and in test [6] was inactive. Further, the molecule was called inactive in [7], in test [8], in test [9], in [10], in test [11] and in test [12]. The call in test [13], in test [14], in test [15], in test [16], in test [17] and in [18] was inactive. The outcome in test [19] and in [20] was inactive.
With `CC=C1CC2C=CC1C2` (centres undefined), the result in test [1], in [2], in test [3], in [4], in test [5] and in test [6] was inactive. The molecule was called inactive in [7], in [8], in [9], in test [10], in test [11] and in test [12]. For the same molecule, the result in test [13], in test [14], in test [15], in test [16], in test [17] and in test [18] was inactive. In [20], the result was inactive. The AC50 in test [19] is 87.6 µM (active).
As to `O=CC1CC1`, the outcome in test [1], in test [2], in test [3], in test [4], in [5] and in test [6] was inactive. In addition, the call in test [7], in test [8], in [9], in test [10], in test [11] and in test [12] was inactive. The outcome in test [13], in test [14], in test [15], in test [16], in [17] and in [18] was inactive. Also, the molecule was called inactive in [19] and in test [20].
For `NNC(=O)c1cccc(C(=O)NN)c1`, the outcome in test [1], in test [2], in test [3], in test [4], in [5] and in [6] was inactive. Moreover, the outcome in test [7], in test [8], in test [9], in test [10], in test [11] and in [12] was inactive. Besides, the molecule was classed as inactive in [13], in test [14], in [15], in test [16], in test [17] and in [18]. For the same molecule, the molecule was called inactive in test [19].

One may read the AC50 as the concentration giving half of the maximal activity seen.
